# Source: PubChem BioAssay
# Mdm2-MdmX inh – inhibitors of human Mdm2-MdmX association, primary screen, cell-based, luminescence, split luciferase, SaOS-2, uHTS; 330,000 compounds, 3% hits; AID 485346, 2010; Protein Mdm4 (Homo sapiens) + E3 ubiquitin-protein ligase Mdm2 (Homo sapiens), …; inhibition, % at 8 µM; SaOS-2 split-luciferase Mdm2/MdmX complementation;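 active = inhibition of at least 50% at 8 µM in the primary screen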
# Beta cell apopt – inhibitors of cytokine-induced beta cell apoptosis, primary screen, luminescence; 300,000 compounds, 0.8% hits; protection from apoptosis, % (no concentration beside the values); AID 435005, 2010; INS-1E cytokine-induced death, ATP luminescence, 48 h; percent of positive-control rescue, neutral wells zero;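 active = Every replicate reaches about 75%, or at least half do and their mean reaches it too, limit read from the data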;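 also: 0% = cytokine-treated negative control wells and 100% = positive control rescue; higher means more ATP so stronger rescue from cytokine killing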
# Calb FLC – C. albicans growth inhibition with fluconazole, primary screen, CaCi-2 strain, Alamar Blue fluorescence; 300,000 compounds, 0.57% hits; C. albicans CaCi-2 (fluconazole-resistant clinical isolate) + fluconazole, 48 h; AID 1979, 2009; growth inhibition, % (concentration not given with the values);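 active = growth inhibition above about 58% in most replicates, limit read from the data, passing the limit was not always enough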;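 also: all wells also contain fluconazole at 8 µg/ml as a sub-toxic cotreatment; 0% = median of DMSO wells and 100% = median of geldanamycin control wells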
# MPTP block – mitochondrial permeability transition pore inhibitors, primary screen, biochemical, isolated mouse mitochondria, absorbance. 360,000 compounds, 1.4% hits. inhibition, % at 10 µM. Ca2+ swelling absorbance, 30 min;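 active = inhibition of 50% or more, scaled per plate between neutral and stimulator controls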;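 also: 0% = DMSO wells given calcium and 100% = 1 mM EGTA wells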
# SKKanGAS inh – S. pyogenes SKKanGAS growth inhibitors in kanamycin, primary screen, streptokinase expression inhibitor project, SKKanGAS strain, BacTiter-Glo luminescence; 6 h; inhibition, % at 7.5 µM; 300,000 compounds, 1.3% hits; AID 1662, 2009;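 active = mean replicate score, as percent of positive control median, at least 50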;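 also: strain carries kanamycin resistance gene driven by streptokinase promoter and grows in 40 µg/ml kanamycin; loss of luminescence reflects streptokinase promoter inhibition or plain growth inhibition; 0% = median of DMSO wells and 100% = positive control at its reference dose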
# CSC inhib – cancer stem cell viability inhibitors, primary screen, luminescence. cancer stem cell-like cells viability. inhibition, % at 7.5 µM. 300,000 compounds, 1.1% hits. AID 2717, 2010; in the data active = inhibition above about 75%; tested in HMLE shEcad cells
# Mdm2 MdmX conf – Mdm2-MdmX complex disruptors, retested hits, confirmation, luminescence, single concentration. shares compounds with Mdm2-MdmX inh. Mdm2-MdmX binding, luminescent assay. inhibition, % at 8 µM. 10,000 compounds, 55% hits. AID 489028, 2010; in the data active = inhibition above about 40%
# FLuc counter – full-length luciferase signal inhibition, confirmation, counter-screen for Mdm2/MdmX interaction inhibitor project, cell-based, single concentration, SaOS-2; 6,200 compounds, 77% hits; inhibition, % at 8 µM; AID 504607, 2011; shares compounds with Mdm2-MdmX inh; SaOS-2 full-length luciferase counterscreen, luminescence;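 active = mean inhibition at 8 µM reaching about 37%, which flags the compound as non-specific, limit read from the data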;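 also: p53-null SaOS-2 cells with luciferase driven by a doxycycline-inducible promoter; compound on cells about two nights before reading with doxycycline added after day one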
# * = called active by the depositor; . = not tested or not shown. In the library only some 5.4% were active in any assay of this set; here they are far more common.
SMILES,Mdm2-MdmX inh,Beta cell apopt,Calb FLC,MPTP block,SKKanGAS inh,CSC inhib,Mdm2 MdmX conf,others
COc1cc2c(cc1OC)C(Cc1ccc(O)c(Oc3ccc(C[C@H]4c5cc(OC)c(OC)cc5CCN4C)cc3)c1)N(C)CC2 (some centres not stated),72*,-7,.,.,.,17,29,
C/C(=N\Nc1cc(N2CCOCC2)ncn1)c1cccc([N+](=O)[O-])c1,60*,-24,-37,0,-3,.,21,
N#C/C(=C\c1ccc(OCc2ccc(C(=O)O)cc2)cc1)C(=O)N1CCOCC1,55*,4,-2,1,0,25,44*,FLuc counter=21
CCN1CCN(Cc2ccc(NC(=O)c3cc(NC(=O)c4cc5cccc(OC)c5o4)cc(OC)c3)cc2C(F)(F)F)CC1,98*,6,46,-1,0,.,35,
COc1ccc(C(=O)NC(=S)Nc2ccccc2N2CCOCC2)cc1Br,30,12,6,1,-5,37,.,
Cc1ccc(-n2nnnc2SC(C(=O)c2c[nH]c3ccccc23)c2ccccc2)cc1 (configuration not stated),60*,1,3,0,33,86*,65*,FLuc counter=56*
COc1ccc(C2C(C#N)=C(N)Oc3cc(O)ccc32)cc1OC (configuration not stated),17,9,-6,-2,-5,-12,.,
Cn1c(SCC(=O)c2ccc3c(c2)NC(=O)CO3)nc2ccccc21,14,-4,3,-3,10,8,.,
CCN(CC)c1ccc(/C=N/NC(=O)c2cccc(S(=O)(=O)Nc3ccccc3OC)c2)c(O)c1,77*,91*,-6,2,17,108*,79*,FLuc counter=15
Fc1ccc(NC(=S)NN=Cc2ccccc2Cl)cc1,.,.,.,2,.,.,.,
COc1ccc(OCCC(=O)Nc2nccs2)cc1,14,.,-5,-1,4,1,.,
COc1ccc([N+](=O)[O-])c(S(=O)(=O)c2ccccc2)n1,99*,94*,-19,3,4,45,98*,FLuc counter=52*
Cc1ccccc1NC(=O)c1ccc(N/N=C/c2ccccc2O)c([N+](=O)[O-])c1,74*,11,-4,1,3,7,22,FLuc counter=62*
CCOC(=O)c1c(NC(=O)C2=C(C)NC(=S)NC2c2ccc(CC)cc2)sc(C)c1C (configuration not stated),64*,5,-7,.,32,20,18,
CC(=O)c1ccc(N(C(=O)c2csnn2)C(C(=O)NC(C)(C)C)c2cccs2)cc1 (configuration not stated),-18,1,-3,-1,7,1,.,
C[C@@H](NC(=O)[C@@H]1Cc2ccccc2CN1)C(=O)NCc1ccco1,0,-3,-10,-2,1,1,.,
CN=c1scc(-c2ccccc2F)n1/N=C/c1ccc[nH]1,94*,8,3,2,17,32,98*,FLuc counter=21
